# Source: PubChem (National Center for Advancing Translational Sciences (NCATS))
# HP1b binding inh: inhibitors of HP1-beta chromodomain binding to methylated histone tails. P83916. AlphaScreen HP1-beta / biotin-H3K9me3 peptide binding. Potency, µM (highest dose often 114 µM), usual class: inhibitors. hit rate 0.56% among 390,000; further: nearly all actives have a fitted effect of over 70% in size
#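 Compound inhibition of the preformed complex between 50 nM HP1-beta and 50 nM biotinylated H3K9me3 peptide was read by AlphaScreen. Buffer was PBS pH 7.4 with 0.01% Tween-20. Incubations ran 30 min at room temperature, with 10 ug/mL donor/acceptor beads.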
# L3MBTL1 block: inhibitors of human L3MBTL1. Q9Y468. AlphaScreen L3MBTL1–H3K9me1 peptide binding. Potency, µM (top dose mostly 57.1 µM), usual class: inhibitors. hit rate 0.66% among 230,000; further: nearly all actives have a fitted effect of over 60% in size
# Target sequence (Q9Y468 whole entry, looked up): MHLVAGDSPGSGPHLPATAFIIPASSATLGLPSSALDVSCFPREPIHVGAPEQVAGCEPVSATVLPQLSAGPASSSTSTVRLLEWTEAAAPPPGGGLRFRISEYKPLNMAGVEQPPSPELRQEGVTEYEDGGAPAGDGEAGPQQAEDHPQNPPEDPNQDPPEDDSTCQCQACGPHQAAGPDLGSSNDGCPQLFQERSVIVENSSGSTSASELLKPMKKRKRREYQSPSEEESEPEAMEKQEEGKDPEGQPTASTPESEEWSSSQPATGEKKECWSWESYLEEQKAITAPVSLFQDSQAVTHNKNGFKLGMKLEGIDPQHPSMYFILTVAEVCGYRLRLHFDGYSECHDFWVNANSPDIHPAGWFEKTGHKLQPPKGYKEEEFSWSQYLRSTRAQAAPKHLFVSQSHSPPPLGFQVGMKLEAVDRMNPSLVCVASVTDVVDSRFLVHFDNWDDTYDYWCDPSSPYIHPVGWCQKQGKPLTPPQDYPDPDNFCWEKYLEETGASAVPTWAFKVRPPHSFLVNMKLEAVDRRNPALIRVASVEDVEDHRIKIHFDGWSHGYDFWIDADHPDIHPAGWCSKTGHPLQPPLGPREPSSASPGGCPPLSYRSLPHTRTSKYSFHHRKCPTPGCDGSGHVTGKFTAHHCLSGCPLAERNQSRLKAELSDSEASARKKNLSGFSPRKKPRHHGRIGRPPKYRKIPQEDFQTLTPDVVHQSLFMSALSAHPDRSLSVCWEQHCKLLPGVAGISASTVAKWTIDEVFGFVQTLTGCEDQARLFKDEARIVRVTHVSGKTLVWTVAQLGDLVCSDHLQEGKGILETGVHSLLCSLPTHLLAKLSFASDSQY
#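 L3MBTL1 (50 nM) pre-complexed 30 min with biotinylated H3(1-15)K9me1 peptide (75 nM), then compounds added for 30 min at room temperature; AlphaScreen streptavidin donor/nickel chelate acceptor beads (10 ug/mL final) read after 30 min dark incubation.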
# JMJD2A Tudor: blocks the human JMJD2A Tudor domain; O75164; Potency, µM (titrated, usually from 114 µM), hits mostly inhibitors; AlphaScreen JMJD2A-Tudor / H3K4me3 peptide binding; AID 504339; hit rate 4.4% among 390,000; further: nearly all actives have a fitted effect of over 50% in size
# JMJD2E inh: JMJD2E (human) inhibition | B2RXH2 | JMJD2E catalytic domain, FDH-coupled NADH fluorescence (FDH is formaldehyde dehydrogenase) | Potency, µM (doses to about 57.1 µM), actives largely listed as inhibitors | hit rate 1.6% among 230,000 | AID 2147; active means well fitted inhibition curve with a large enough effect, not every such curve was filed as active; inconclusive means small, poorly fitted or top-dose-only effect, or another doubt; inactive means no such curve, though single readings can be large or run the other way; further: nearly all actives have a fitted effect of over 50% in size
# PI5P4Ka inh: blocks human PI5P4K alpha kinase activity. max response, %. PI5P4Kalpha enzyme, ADP-Glo luminescence, 60 min; hits give low values. hit rate 1.2% among 330,000. P48426; active means max response of -50% or lower; inconclusive means between -30% and -50%; inactive means -30% or higher; further: value at the top dose of about 77 µM
#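 ADP-Glo luminescence end-point read after a 60 min room-temperature kinase reaction of PI5P4Kalpha plus substrate, initiated with ATP at 5 microM final. Buffer: 0.038 M HEPES pH 7.4, EGTA, 0.1% CHAPS, 5% DMSO.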
# BAZ2B block: BAZ2B (human) inhibition | Q9UIF8 | AlphaScreen BAZ2B-H3K14Ac peptide displacement | AID 504333 | Potency, µM (titrated, usually from 114 µM), most hits filed as inhibitors | hit rate 4.4% among 360,000; further: nearly all actives have a fitted effect of over 60% in size
#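 Complex of BAZ2B and biotin-H3K14Ac (50 nM apiece) forms over 30 min at RT, then faces library compounds up to 110 uM for another 30 min; AlphaScreen beads added, 20 min dark incubation, luminescence read.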
# Numbers stand for hits; n = inactive; u = inconclusive; x = not tested or not shown; [ ] = remark or other dose. This is a sample that favours compounds with a hit; in the whole collection about 5.7% have one here. Unless noted, the call rests on the fitted dose curve; in most records, active means well fitted inhibition curve with a large enough effect; inconclusive means small, poorly fitted or top-dose-only effect; inactive means no such curve, though single readings can be large or run the other way.
SMILES,HP1b binding inh,L3MBTL1 block,JMJD2A Tudor,JMJD2E inh,PI5P4Ka inh,BAZ2B block
CC(C)(C)c1ccc(/C=N/Nc2nncn2N)cc1,n,n,n,x,n,n
COc1ccc(S(=O)(=O)N2CCC(C(=O)Nc3ccc(Oc4ccccc4)cc3)CC2)cc1OC,n,x,n,x,x,n
CCCCC(CC)CN1C(=O)/C(=C/c2ccncc2)SC1=S (configuration not stated),u,n,28µM,u,n,u
COc1ccccc1N1CCN(/N=C/c2ccc(O)c(O)c2)CC1,28µM,n,22µM,28µM,n,50µM
CCn1c(C)cc(/C=C2/NC(=O)N(CC(=O)Nc3cccc(C)c3)C2=O)c1C,n,n,n,22µM,n,n
Cc1cccc(Cn2cc(S(=O)(=O)c3ccccc3)c(=O)c3cc(F)c(N4CCOCC4)cc32)c1,n,x,n,x,x,n
O=C(CCCN1C(=O)/C(=C\c2ccccc2)SC1=S)Nc1ccc(O)cc1C(=O)O,n,x,n,x,n,35µM
CS(=O)(=O)N(Cc1ccc(Cl)cc1)c1ccc(C(=O)N2CCN(c3ccccc3)CC2)cc1,n,x,89.1µM,n,n,u
c1coc(-c2ccc3ncnc(NCc4cccs4)c3c2)c1,x,n,x,x,x,u
CCN(CC)c1ccc(NC(=O)CSc2nc3nc(C)cc(C)c3c(=O)[nH]2)cc1,u,n,45µM,x,n,45µM
CCn1c(CNC(=O)COc2ccc(C(C)C)cc2)nnc1SCC(=O)Nc1ccc(F)cc1,n,x,n,n,x,n
CCCCC1NC(C(=O)O)CS1 (configuration not stated),u,n,31.6µM,n,n,50.1µM
COCCCn1cnc2c(c1=O)c1nc3ccccc3nc1n2-c1ccc(C)cc1,n,n,n,n,n,n
CCOc1ccc(N2CC(NC(=O)Cc3ccccc3)CC2=O)cc1 (configuration not stated),n,x,n,x,x,n
Cc1ncc(CO)c(/C=N/NC(=O)c2cc(O)c(O)c(O)c2)c1O,x,1.6µM,x,13µM,x,10µM
COc1ccccc1N1CCN(Cc2c[nH]c3ccccc23)CC1,n,n,n,n,n,n
Cc1cc2ccccn2c1C(=O)c1cc([N+](=O)[O-])cc([N+](=O)[O-])c1,u,u,18µM,n,n,10µM
C=CCN(CC=C)C(=S)NC(=O)c1ccc(-c2ccccc2)cc1,n,x,u,n,n,6.3µM
Cc1occc1C(=O)N/N=C/C=C\c1ccccc1[N+](=O)[O-],n,n,89µM,n,n,u
O=C(Cc1ccccc1)Nc1sc2c(c1C(=O)Nc1ccccc1)CCCCC2,n,x,u,x,x,u
C=CCn1c(Cc2cccs2)nnc1SCC(=O)c1ccc2ccccc2c1,n,x,n,n,x,n
COC/C=C/C1=CC2=CC(=O)C(C)(O)C(=O)C2=CO1 (configuration not stated),x,x,x,n,x,x
CC(=O)NNC(=O)CN1C(=O)/C(=C/c2ccccc2)SC1=S,n,x,n,n,n,n
O=C(c1ccc2c(c1)N(Cc1cccc(Cl)c1)C(=O)c1ccccc1S2=O)N1CCN(c2cccc(C(F)(F)F)c2)CC1 (configuration not stated),n,x,n,x,x,n
CN(C)c1ccc(CC(=O)c2nc3ccccc3s2)cc1,u,n,18µM,n,n,40µM
SMILES,HP1b binding inh,L3MBTL1 block,JMJD2A Tudor,JMJD2E inh,PI5P4Ka inh,BAZ2B block
CCn1c(CNC(=O)COc2ccc(C(C)C)cc2)nnc1SCC(=O)Nc1cc(F)ccc1C,n,n,28.2µM,n,x,n
CCN1CCN(C2=C(NS(=O)(=O)c3ccc(Br)cc3)C(=O)c3ccccc3C2=O)CC1,n,x,u,x,n,44.7µM
C/C(Cn1nnc([N+](=O)[O-])n1)=N\NC(=O)c1ccccc1O,n,n,45µM,n,n,n
O=C(O)COc1ccc(/C=C2\SC(=Nc3ccccc3)N(c3ccccc3)C2=O)cc1,n,x,n,n,n,n
Cc1ccc(N2CCN(S(=O)(=O)c3ccc(C)cc3)CC2)cc1,n,n,n,x,n,n
Cc1ccc(N2CCN(Cc3nnc(-c4ccccc4F)o3)CC2)c(C)c1,n,x,n,x,x,n
COc1cc(OC)c2ccc(=O)oc2c1C(CCN1CCN(c2ccccc2)CC1)c1ccc(N(C)C)cc1 (configuration not stated),u,x,22µM,u,n,35µM
